From ChEMBL document CHEMBL4513216, “Probing the Open Global Health Chemical Diversity Library for Multistage-Active Starting Points for Next-Generation Antimalarials” (ACS Infect Dis, 2020)
Among all 69,000 compounds or so, about 8,600 (12%) showed an effect of 50% or more. This excerpt belongs to a sample that is enriched for strong results.

The compounds below were run on Plasmodium berghei (assay: Screen against P. berghei liver stage (PbLuc), transformed with Luciferase, at 10uM). Conditions: tested at 10 uM.
Assay type: functional, HepG2
`CC(Cc1cccs1)NC(=O)CCn1cccn1` (centres undefined) gave an INHIBITION of 9.14%. `CCC1(CC)CC(=O)N(CC(O)c2ccc(Cl)cc2)C1=O` (centres undefined) was tested, and the INHIBITION was 7.3%. With `CN1CCN(C2CCN(CCCOc3ccc(F)cc3)CC2)C1=O` the INHIBITION was 47%. For `O[C@H]1CN(Cc2cc3ccccc3o2)CC[C@@]12CCCO2`, the INHIBITION was 15.9%. Compound `Cn1cccc1C(=O)N1CCn2nnc(COc3cccnc3)c2C1` has an INHIBITION of -6.21%. `O=C(c1ccc(-n2cccn2)nc1)N1CCCC(n2cccn2)C1` (centres undefined) showed an INHIBITION of 26.45%. Work on `Cc1ccc2c(n1)N(C)CCN(Cc1cnn(C)c1)C2` yielded an INHIBITION of 49.4%. `NC1CCC(n2cc(C(=O)NC3CCc4ccccc4C3)nn2)CC1` (centres undefined) gave an INHIBITION of 25.5%. `O=C(Nc1ccccc1)C1CN(Cc2ccsc2)CC12CCOCC2` (centres undefined) showed an INHIBITION of -3.12%. `CC(=O)N1CCCn2nc(CNC(=O)N3CCCCC3)cc2C1` showed an INHIBITION of 14.3%. `COCc1nnc(C(=O)N2CC(N3CCCCC3)C2)o1` gave an INHIBITION of 10.6%. `COCCn1ccnc1C1CCCN(C(=O)c2cc(F)cc(F)c2)C1` (centres undefined) showed an INHIBITION of 40.2%. `O=C(CCn1cc(Cl)cn1)N1CCC2(CC1)OCCCC2O` (centres undefined) showed an INHIBITION of 2.79%. Compound `CCCc1cc(CNC2CCN(c3nc4ccccc4s3)CC2)on1` has an INHIBITION of 67.8%. In the case of `CNC(=O)c1cccc(CNC(C)c2cc(Cl)ccc2OC)c1` (centres undefined), the INHIBITION was 18.9%. `O=C(C1SCCc2sccc21)N1CCCCC1` (centres undefined) was tested, and the INHIBITION was 62%. Compound `COc1ccccc1-c1c[nH]c(C2CCCN2)n1` (centres undefined) has an INHIBITION of -33.3%. In the case of `CC(C)Oc1cccc(C(=O)Nc2nncs2)c1`, the INHIBITION was -16.8%. Compound `CCn1nc(C)c2c1cnn2CCNS(=O)(=O)c1cccs1` has an INHIBITION of 60.7%. `CC(C)c1cc(C(=O)N2CCN(c3ccncc3)CC2)n(C)n1` showed an INHIBITION of -106%. `COCCNC(=O)CCNC(=O)c1ccc(N2CCC(C)=N2)cc1` was tested, and the INHIBITION was 40.2%. Work on `O=c1cc2c(nn1CN1CCC(c3ccccc3)CC1)CCC2` yielded an INHIBITION of 33.6%. For `Cn1cc(CN2CCCC(CCc3ccc(F)cc3F)C2)cn1` (centres undefined), the INHIBITION was 43%. For `CC(CC(=O)N1CCCN(Cc2nccn2C)CC1)n1cccc1` (centres undefined), the INHIBITION was 18.9%. `Cc1ccc(N2CC[C@@H]3[C@@H]2CCN3C(=O)Cc2ccccc2)nn1` gave an INHIBITION of 69.3%. With `CS(=O)(=O)CC1(CNc2c(C#N)cnc3ccc(Cl)cc23)CC1` the INHIBITION was -14.1%. `O=C(c1ccc[nH]1)N1CCc2cc(S(=O)(=O)N3CCOCC3)ccc2C1` showed an INHIBITION of 42.8%. For `O=S(=O)(c1ccccc1)N1CCC2(CCCN2Cc2cccnc2)C1` (centres undefined), the INHIBITION was 55.5%. In the case of `O=C(CCc1ccsc1)NCC1CCN(Cc2cccs2)CC1`, the INHIBITION was 14.6%. `O=C(O)C1(Cc2cccc(Cl)c2)CCCN(c2ncnc3[nH]ccc23)C1` (centres undefined) gave an INHIBITION of -37.9%. `CCn1ccnc1CN1CCCN(C(=O)c2csc(C)n2)CC1` gave an INHIBITION of -1.55%. With `Cc1occc1C(=O)N1CCC2(CCCN(Cc3cccs3)C2)C1` (centres undefined) the INHIBITION was -60.9%. `NC(=O)c1c(SCCN2CCOCC2)sc2c(O)cc(=O)[nH]c12` gave an INHIBITION of 20%. For `O=C([C@@H]1CCO[C@@H]2CCN(Cc3ccsc3)C[C@@H]21)N1CCCC1`, the INHIBITION was 38.1%. For `Cc1noc(C)c1CN(C)CC(=O)N1CCc2sccc2C1`, the INHIBITION was 14.4%. `CN(C)C(=O)c1cn[nH]c1C1(C)CCCN(Cc2ccccn2)C1` (centres undefined) was tested, and the INHIBITION was 40%. `Cc1nn(C)c(Oc2cccc(F)c2)c1NC(=O)C1CCOCC1` gave an INHIBITION of 62.9%. `CCS(=O)(=O)N1CCc2ccc(NC(=O)Nc3ccccc3)cc21` was tested, and the INHIBITION was 88.5%. With `O=C(NCCCN1CCCCC1)c1n[nH]c(=O)c2ccccc12` the INHIBITION was 14.4%. `CCn1ccc(NC(=O)c2cc(C)on2)n1` was tested, and the INHIBITION was -9.21%. For `Cc1ccc(C)c(CC(=O)NC2CCS(=O)(=O)CC2)c1`, the INHIBITION was 41.5%. Compound `Cn1cccc1CN(C(=O)Cc1cccs1)C1CC1` has an INHIBITION of 6.54%. Work on `CC(=O)c1ccc(CN2CCCC23CCN(c2ccccn2)CC3)cc1` yielded an INHIBITION of 49.9%. Compound `Cc1sc(C(=O)O)cc1S(=O)(=O)Nc1c(F)cccc1-n1cccn1` has an INHIBITION of -28.8%. `Cc1ccc(CN2CCn3c(CN(C)C(C)C)cnc3C2)s1` was tested, and the INHIBITION was 7.53%. Compound `Cc1ccc(CN(C)C(=O)CNC(=O)N2CCc3ccccc3C2)o1` has an INHIBITION of -1.45%. `NC(=O)C1CCN(C(=O)Cc2cnc(-c3c(Cl)cccc3Cl)s2)CC1` gave an INHIBITION of 37.9%. With `CCC(C(=O)NCc1csc(-c2ncccn2)n1)n1cccn1` (centres undefined) the INHIBITION was 60.4%. With `Cc1noc(C)c1CN1CCn2c(CN3CCN(C)CC3)cnc2C1` the INHIBITION was 21.6%. With `Cc1ccc(CN2C(=O)CCC23CCC(NC2CCOC2)CC3)cc1` (centres undefined) the INHIBITION was 35.8%. `Cc1ncsc1C(=O)NCc1ccnc(N2CCN(C)CC2)c1` showed an INHIBITION of 12.85%. `CC(C)(C#N)C(=O)N1CCCC(c2cc(C(F)(F)F)[nH]n2)C1` (centres undefined) was tested, and the INHIBITION was 55.5%. Work on `Cc1ccsc1CNC(=O)CCc1c(C)nc2cc(O)nn2c1C` yielded an INHIBITION of 40.2%. `N#Cc1cc(C(F)(F)F)ccc1NCC1CCS(=O)(=O)CC1` gave an INHIBITION of 56.4%. `Cc1nnc(NC(=O)CN2CCCC2c2noc(C(C)C)n2)s1` (centres undefined) gave an INHIBITION of -36.1%. For `O=S(=O)(c1ccccc1)N1CCOC(Cn2ccnc2)C1` (centres undefined), the INHIBITION was -12.3%. `CCN1CCCC(NC(=O)c2ccc(C)[nH]c2=O)C1` (centres undefined) was tested, and the INHIBITION was 55.5%. Work on `Cc1cccc(N2CCN(C(=O)CCc3c(C)noc3Cl)CC2)c1` yielded an INHIBITION of 45.7%. For `CC(=O)N(Cc1noc(C)n1)C1CCN(Cc2cccc(C#N)c2)C1` (centres undefined), the INHIBITION was -18%. With `Cn1ncc2c1C(COCC1CC1)CN(C(=O)c1cscn1)C2` (centres undefined) the INHIBITION was 34.6%. `CC(=O)N1CCOCC(Cc2ccc3c(ccn3C)c2)C1` (centres undefined) was tested, and the INHIBITION was -20.265%. Work on `Cc1cc(C)n(C2CCCN(C(=O)Cc3cn4ccsc4n3)C2)n1` (centres undefined) yielded an INHIBITION of -15.52%. `CC(C)(C)c1nc(CN(Cc2cccs2)C2CCS(=O)(=O)C2)no1` (centres undefined) showed an INHIBITION of 34.7%. `CC(CN1CCCCCC1)NCc1nncn1C1CCCCC1` (centres undefined) gave an INHIBITION of 75.4%. `O=C(CCC1CCCO1)NCCCO` (centres undefined) gave an INHIBITION of 51%. For `O=C(c1ccco1)N1CC[C@@H]2CN(C3CCOCC3)CCO[C@@H]2C1`, the INHIBITION was 22.2%. `CN(CCCOc1ccccc1)C(=O)c1csc(-c2nnc[nH]2)n1` gave an INHIBITION of 53.9%. `COC[C@@H]1CCCN1C(=O)CCc1c(C)nn(C)c1C` gave an INHIBITION of 8.7%. Compound `CCc1nsc(N2CCCN(C(=O)c3ccc(OC)cc3)CC2)n1` has an INHIBITION of 33.5%. `CNc1nc(C)c(C(=O)N2CCCCC2CCN2CCOCC2)s1` (centres undefined) was tested, and the INHIBITION was 13.6%. `COCCC(Cc1cccc(Br)c1)C(=O)N(C)C` (centres undefined) showed an INHIBITION of -28.4%. For `Cc1ccccc1NC1CCN(C(=O)CCc2ccco2)CC1`, the INHIBITION was -26.6%. In the case of `Cc1cnc(NC(=O)CSC2CCc3ccccc3NC2=O)s1` (centres undefined), the INHIBITION was 54.6%. `CCOCC(=O)N1CCC2(CC1)CN(Cc1cccnc1)C(=O)CO2` gave an INHIBITION of -47.9%.
